Laboratory results reported in PubChem BioAssay (NCATS).
Records with an inconclusive call do not appear. Calls of active or inactive are those of the source. The call rests on the fitted dose curve; in most records, active means well fitted inhibition curve with a large enough effect; inconclusive means small, poorly fitted or top-dose-only effect; inactive means flat fitted curve, though single readings scatter. Peptide text beside a SMILES is read from it.

Each compound was assayed against Ubiquitin carboxyl-terminal hydrolase 1 (Homo sapiens) (UniProt O94782) (assay: Inhibitors of USP1/UAF1: Pilot qHTS (AID 504865; further: nearly all actives have a fitted effect of over 35% in size;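 on activity change, negative = inhibition: rhodamine fluorescence freed from ubiquitin-rhodamine substrate followed over time; top concentration of the series differs between compounds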)). Conditions: purified USP1/UAF1, Ub-rhodamine cleavage fluorescence; series mostly up to 114 µM; activity change, negative = inhibition: at the top concentration.
Source text: Deubiquitinating enzymes (DUBs) are a class of enzymes that can cleave isopeptide bond formed between the C-terminal carboxylate of ubiquitin and a lysine side-chain amino group on the target protein. Among them, ubiquitin specific proteases (USPs) constitute the largest DUB family. Human USPs are emerging as promising targets for pharmacological intervention because of their connection to a number of human diseases, including prostate, colon and breast cancer (1, 2), pediatric acute lymphoblastic leukemia (3), and familial cylindromatosis (4). The advantage of inhibiting USPs lies in the potential specificity of therapeutic intervention that can lead to better efficacy and reduce nonspecific side effects.
In a collaboration between the University of Delaware and the NIH Chemical Genomics Center, a high-throughput screen assay was developed to screen for USP1/UAF1 inhibitors. This miniaturized assay has a fluorescent read-out and is used to screen the NIH Molecular Libraries Small Molecule Repository (MLSMR) in order to identify a small molecule that inhibits USP1.
NIH Chemical Genomics Center [NCGC]
NIH Molecular Libraries Probe Centers Network [MLPCN]
Assay Submitter (PI): Zhihao Zhuang, University of Delaware
1. Priolo, C., et al. (2006) The isopeptidase USP2a protects human prostate cancer from apoptosis. Cancer Res 66, 8625-8632
2. Popov, N., et al. (2007) The ubiquitin-specific protease USP28 is required for MYC stability. Nat Cell Biol 9, 765-774
3. De Pitta, C., et al. (2005) A leukemia-enriched cDNA microarray platform identifies new transcripts with relevance to the biology of pediatric acute lymphoblastic leukemia. Haematologica 90, 890-898
4. Kovalenko, A., et al. (2003) The tumour suppressor CYLD negatively regulates NF-kappaB signalling by deubiquitination. Nature 424, 801-805
3 microliters of reagents (buffer in columns 3 and 4 as negative control and 1nM USP1/UAF1 complex in columns 1, 2, and 5-48) are dispensed into Greiner black solid bottom 1536-well assay plates. Compounds are then transferred via Kalypsys pin tool equipped with 1536-pin array (10nl slotted pins, V&P Scientific, San Diego, CA). Following an incubation step of 15 min at room temperature, 1ul of Ub-Rho substrate (150nM final concentration) is added to initiate the reaction. The plates are immediately centrifuged at 1000 rpm for 15 seconds, and subsequently transferred to a ViewLux high-throughput CCD imager (PerkinElmer) wherein kinetic measurements of fluorescence are acquired using 480 nm excitation/540 nm emission filter set (6 reads every 60 seconds, see Table 1). All reagents are diluted in an assay buffer consisting of 50mM HEPES (pH 7.8), 0.5mM EDTA, 0.1 mg/ml BSA, 1mM TCEP, and 0.01% Tween-20.
On the % scale 0 is the no-effect control and ±100 the full control effect; potency means the concentration at half of the fitted maximal effect.

Sequence of Ubiquitin carboxyl-terminal hydrolase 1 (Homo sapiens) (O94782 whole entry, looked up): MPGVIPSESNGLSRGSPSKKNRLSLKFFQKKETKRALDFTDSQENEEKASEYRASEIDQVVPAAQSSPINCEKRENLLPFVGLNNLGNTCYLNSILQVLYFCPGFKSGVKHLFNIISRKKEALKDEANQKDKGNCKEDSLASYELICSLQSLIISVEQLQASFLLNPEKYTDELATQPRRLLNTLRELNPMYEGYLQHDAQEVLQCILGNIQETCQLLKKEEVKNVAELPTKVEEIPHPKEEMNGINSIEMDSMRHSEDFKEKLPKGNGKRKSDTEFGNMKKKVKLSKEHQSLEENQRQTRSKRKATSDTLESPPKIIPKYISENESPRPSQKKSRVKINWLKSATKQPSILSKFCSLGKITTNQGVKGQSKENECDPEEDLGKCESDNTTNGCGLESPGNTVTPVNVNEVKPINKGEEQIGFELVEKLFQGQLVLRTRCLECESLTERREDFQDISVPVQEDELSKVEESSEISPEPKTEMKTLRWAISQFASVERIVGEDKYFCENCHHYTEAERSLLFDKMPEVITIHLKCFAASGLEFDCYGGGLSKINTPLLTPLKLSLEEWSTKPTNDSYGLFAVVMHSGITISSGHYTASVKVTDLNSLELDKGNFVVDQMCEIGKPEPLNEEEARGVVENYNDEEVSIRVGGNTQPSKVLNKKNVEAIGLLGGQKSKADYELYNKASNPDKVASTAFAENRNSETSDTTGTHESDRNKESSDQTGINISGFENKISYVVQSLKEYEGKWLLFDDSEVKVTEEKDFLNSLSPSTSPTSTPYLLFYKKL

Activity change, negative = inhibition, inactive:
CCOC(=O)CCC(=O)O[C@H]1C(O[C@@H]2C(C)[C@H](O[C@H]3C[C@@](C)(OC)C(O)C(C)O3)C(C)C(=O)OC(CC)[C@@](C)(O)C(O)[C@H](C)C(=O)C(C)C[C@]2(C)O)OC(C)CC1N(C)C (stereo not given in full) -2.73%
CCOC(=O)c1c(C)cc(O)cc1O -14.6%
COC1C(O)C(CO)OC1n1c(Br)nc2c(=O)[nH]c(N)nc21 (stereo not given) 3.74%
CC1(C)CC2C1CCC1(C)OC2(C)CCC1O (stereo not given) -12.8%
CC(=O)OC1CC2C(C)(C)C=CC(=O)[C@@]2(C)C2CC[C@@]3(C)C(c4ccoc4)OC(=O)C4OC43[C@]12C (stereo not given in full) -13.1%
CC[C@H](C)C(=O)O[C@@H]1C[C@H](C)C=C2C=C[C@H](C)[C@@H](CC[C@H]3C[C@@H](O)CC(=O)O3)[C@H]21 -13.9% [at 54.9 µM]
C[C@H]1C[C@]2(O[C@@H]2C)C(=O)O[C@@H]2CCN(C)C/C=C(/COC(=O)[C@]1(C)O)C2=O 2.51%
COc1ccc(CNc2ncncc2-c2ccccc2CN(C)C)c(OC)c1 -11.7%
CC(=O)OC1C[C@@]2(C)C(c3ccoc3)OC(=O)C3O[C@@]32[C@]2(C)C(OC(C)=O)CC3C(C)(C)C(OC(C)=O)CC(OC(C)=O)[C@@]3(C)C12 (stereo not given in full) -12.1%
CCN(CC)Cc1ccc(Nc2ccnc3cc(Cl)ccc23)cc1O -4.08%
CSc1ncnc2c1ncn2C1OC(CO)C(O)C1O (stereo not given) -1.18%
CCC(CCC(C)C1CCC2C3CC=C4CC(OC(C)=O)CC[C@@]4(C)C3CC[C@@]12C)C(C)C (stereo not given in full) -8.22%
CC(=O)c1cc2ccccc2oc1=O 9.61% [at 54.9 µM]
CC(=O)N[C@H](CS)C(=O)O 3.38%
CC(C)(CS)C(=O)N1CCC[C@H]1C(=O)O 11.5% [at 54.9 µM]
CS(=O)(=O)CCCCN=C=S -13.5%
Cn1nnnc1SCC1=C(C(=O)O)N2C(=O)[C@@H](NC(=O)[C@@H](O)c3ccccc3)[C@@H]2SC1 -5.82% [at 54.9 µM]
O=c1cc(-c2ccccc2O)oc2cc(O)ccc12 -6.74%
OCC1O[C@H](OC2C(CO)O[C@@](O)(CO)C2O)C(O)C(O)C1O (stereo not given in full) -7.01%
Nc1ncnc2c1ncn2[C@@H]1O[C@H](COP(=O)(O)O)[C@@H](O)[C@@H]1O -1.43% [at 54.9 µM]
O=C(O)CCCCC1SCC2NC(=O)NC21 (stereo not given) -6.51%
CC(=O)N[C@H]1[C@@H](O[C@@H](C)C(=O)O)[C@H](O)[C@H](CO)O[C@@H]1O -10% [at 54.9 µM]
Fc1ccc([C@H]2CCNCC2COc2ccc3c(c2)OCO3)cc1 (stereo not given in full) -9.97%
CC1(C)CC[C@]2(C(=O)O)CC[C@@]3(C)C(=CCC4[C@@]5(C)CCC(O)[C@@](C)(CO)C5CC[C@@]43C)C2C1 (stereo not given in full) -12.2%
C[C@@H]1[C@H](C)CC[C@@]2(C(=O)O[C@H]3O[C@@H](CO[C@H]4O[C@@H](CO)[C@@H](O[C@H]5O[C@@H](C)[C@@H](O)[C@@H](O)[C@@H]5O)[C@@H](O)[C@@H]4O)[C@@H](O)[C@@H](O)[C@@H]3O)CC[C@]3(C)C(=CC[C@H]4[C@@]5(C)C[C@@H](O)[C@@H](O)[C@](C)(CO)[C@@H]5CC[C@@]43C)[C@@H]12 12.9% [at 54.9 µM]
CC(=O)N[C@@H](Cc1c[nH]c2ccccc12)C(=O)O -7.65%
CCC(CO)NCCNC(CC)CO (stereo not given) -11.5%
NC(=O)NCCC[C@H](N)C(=O)O 1.28%
C[N+]1(C)CC[C@@H](OC(=O)[C@@](O)(c2ccccc2)C2CCCC2)C1 8.06% [at 54.9 µM]
C[C@@H]1O[C@H](O[C@@H]2[C@H](C)O[C@H](O[C@@H]3[C@H](C)O[C@H](O[C@H]4CC[C@]5(C)[C@@H](CC[C@@H]6[C@H]5C[C@@H](O)[C@]5(C)[C@@H](C7=CC(=O)OC7)CC[C@]65O)C4)C[C@@H]3O)C[C@@H]2O)C[C@H](O)[C@@H]1O 3.73% [at 54.9 µM]
COC(=O)Nc1nc2ccc(SC(C)C)cc2[nH]1 9.27% [at 54.9 µM]
CCC(/C=C/C(C)C1CCC2C3CCC4=CC(=O)CC[C@@]4(C)C3CC[C@@]12C)C(C)C (stereo not given in full) -1.96%
CC1(C)OC2CC3C4CCC5=CC(=O)C=C[C@@]5(C)[C@]4(F)C(O)C[C@@]3(C)[C@]2(C(=O)CO)O1 (stereo not given in full) -3.61%
CC(C)CC(=O)N[C@H](C(=O)N[C@H](C(=O)N[C@@H](CC(C)C)[C@H](O)CC(=O)N[C@@H](C)C(=O)N[C@@H](CC(C)C)[C@H](O)CC(=O)O)C(C)C)C(C)C 2.69% [at 54.9 µM]
O=c1cc(-c2ccc(O)c(O)c2)oc2ccccc12 -11.8%
CC1(C)C2(Cl)C(Cl)C(Cl)C(Cl)(C(Cl)Cl)C1(Cl)C2Cl (stereo not given) -10.7%
O=C(Cc1ccccc1)NO -6.78%
C1CCN2C[C@@H]3C[C@@H](CN4CCCC[C@H]34)[C@H]2C1 6.27% [at 54.9 µM]
NCCCCC(N)C(=O)NC(Cc1ccc(O)cc1)C(=O)NC(CCCCN)C(=O)O (stereo not drawn) (H-Lys-Tyr-Lys-OH; configuration not given here) -4%

Potency, active:
Cc1cc(O)c(C=O)c2c1C(=O)Oc1c(C)c(O)c3c(c1O2)C(O)OC3=O (stereo not given) 39.8 µM
